In experiment [1] the target is Cytochrome P450 2C9 (Homo sapiens) (UniProt P11712). The experiment can be described thus: qHTS Assay for Inhibitors and Substrates of Cytochrome P450 2C9 (AID 883). For activity change, negative = inhibition: % is set by controls: 0 for no effect and ±100 for the full control effect. Note: nearly all actives have a fitted effect of over 60% in size. Note: potency is the fitted concentration of half-maximal effect. The essentials:
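Turnover of Luciferin-H (100uM, KM) by 10nM human CYP2C9 was measured over 60 min at 37C with NADPH regeneration; inhibitors and some substrates reduce luminescence. Data normalized to sulphaphenazole 57uM.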
(In general: qHTS replaces the single test concentration by a dilution series.)

Experiment [2] deals with Cytochrome P450 3A4 (Homo sapiens) (UniProt P08684). The experiment can be described thus: qHTS Assay for Inhibitors and Substrates of Cytochrome P450 3A4 (AID 884). For activity change, negative = inhibition: % is set by controls: 0 for no effect and ±100 for the full control effect. Note: nearly all actives have a fitted effect of over 50% in size. Note: potency is the fitted concentration of half-maximal effect. The procedure, abridged:
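20 nM human CYP3A4 with 25 uM Luciferin-PPXE (at KM) in 200 mM KPO4, preincubated 10 min with compound; NADPH regeneration started a 60 min RT reaction. Luciferin detected by luminescence, normalized to 57 uM ketoconazole as full inhibition.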

The nature of experiment [3]: qHTS profiling of the MIPE4 collection as inhibitors of Plasmodium falciparum (3D7) proliferation (AID 743344; call rule not given here;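 note: scaled between DMSO vehicle wells and 0.29 µM artemisinin as full inhibition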). Particulars: P. falciparum 3D7 in erythrocytes, SYBR Green DNA fluorescence, 72 h; at 28.5 µM (top of the series). The essentials: (§1)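 Erythrocytes infected with P. falciparum (0.3% parasitemia, 2.5% hematocrit) incubated with compounds 72 h at 37 C, 5% CO2. Lysis with saponin/Triton buffer containing SYBR Green I, overnight at room temperature in the dark; DNA fluorescence (485/535 nm) normalised to 0.29 uM artemisinin and DMSO.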

Experiment [4] is described as follows: qHTS profiling of the MIPE4 collection as inhibitors of Plasmodium falciparum (DD2) proliferation (AID 743345; call rule not given here). Particulars: P. falciparum Dd2 in erythrocytes, SYBR Green DNA, 72 h; at 28.5 µM (top of the series). The procedure, abridged: as §1
A short description of experiment [5]: qHTS profiling of the MIPE4 collection as inhibitors of Plasmodium falciparum (DD2) proliferation (Rep 2) (AID 743346; call rule not given here). Particulars: P. falciparum Dd2 in erythrocytes, SYBR Green DNA, 72 h; at 28.5 µM (top of the series). The procedure, abridged: as §1
The nature of experiment [6]: qHTS profiling of the MIPE4 collection as inhibitors of Plasmodium falciparum (HB3) proliferation (AID 743347; call rule not given here;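 note: plate controls were DMSO vehicle wells for no effect and artemisinin wells for full effect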). Particulars: P. falciparum HB3 in erythrocytes, SYBR Green DNA, 72 h; at 28.5 µM (top of the series). The essentials:
as §1

Experiment [7] addresses Cytochrome P450 3A4 (Homo sapiens) (UniProt P08684). As to the kind of experiment: qHTS Assay for Activators of Cytochrome P450 3A4 (AID 885). Note: nearly all actives have a fitted effect of over 65% in size. The procedure, abridged: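 Signal was normalized against complete inhibition by 57 uM ketoconazole. The reaction used 20nM CYP3A4 with 25uM Luciferin-PPXE, 10-min compound preincubation and a 60-min NADPH-supported step at RT.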
Experiment [8] concerns the target Cytochrome P450 2D6 (Homo sapiens) (UniProt P10635). The experiment can be described thus: qHTS Assay for Inhibitors and Substrates of Cytochrome P450 2D6 (AID 891).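 Note: luciferin methyl ether substrate demethylated by CYP2D6 with NADPH regeneration; % is set by controls: 0 for no effect and ±100 for the full control effect; nearly all actives have a fitted effect of over 60% in size.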 The procedure, abridged:
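Human CYP2D6 (5 nM) with 30 uM Luciferin-ME EGE (at Km) in 100 mM KPO4, compound preincubated 10 min, then NADPH regeneration system for 60 min at room temperature. Luciferin read by luminescence; normalized to 1.43 uM quinidine.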

The target of experiment [9] is Cytochrome P450 2C19 (Homo sapiens) (UniProt P33261). As to the kind of experiment: qHTS Assay for Inhibitors and Substrates of Cytochrome P450 2C19 (AID 899). Note: nearly all actives have a fitted effect of over 60% in size. Note: potency is the fitted concentration of half-maximal effect. The procedure, abridged:
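Reactions contain 5nM enzyme, 10uM Luciferin-H EGE (KM) and 50mM KPO4; compound preincubates 10 min at 37C, NADPH regeneration starts turnover for 60 min. Luminescence after detection reagent gives activity.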

Where “and” joins values, the source holds several entries; their conditions need not be identical. Equal values may be shown once. Inconclusive results are not listed. The source holds several records for some structures; these can differ, active in one and inactive in another. Calls of active or inactive are those of the source. Unless noted, calls come from the whole dose curve; as a rule, active = well fitted curve in the direction sought with a large enough effect; inconclusive = small, poorly fitted or top-dose-only effect, or another doubt; inactive = no such curve, though single readings can be large; an effect the other way counts as inactive or inconclusive.

Sequence of Cytochrome P450 2D6 (Homo sapiens) (P10635 whole entry, looked up): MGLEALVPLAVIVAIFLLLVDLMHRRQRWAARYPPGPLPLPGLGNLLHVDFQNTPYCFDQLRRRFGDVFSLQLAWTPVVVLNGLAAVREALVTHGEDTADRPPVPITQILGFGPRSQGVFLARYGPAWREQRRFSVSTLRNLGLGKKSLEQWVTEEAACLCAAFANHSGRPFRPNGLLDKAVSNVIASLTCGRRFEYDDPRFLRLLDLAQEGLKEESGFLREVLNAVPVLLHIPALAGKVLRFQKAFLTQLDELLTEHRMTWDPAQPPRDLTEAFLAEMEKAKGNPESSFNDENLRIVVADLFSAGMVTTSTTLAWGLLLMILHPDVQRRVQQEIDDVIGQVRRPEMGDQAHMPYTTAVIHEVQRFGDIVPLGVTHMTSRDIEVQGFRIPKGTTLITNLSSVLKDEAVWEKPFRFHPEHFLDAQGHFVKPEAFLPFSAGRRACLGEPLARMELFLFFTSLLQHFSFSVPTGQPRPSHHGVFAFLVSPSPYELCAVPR
Sequence of Cytochrome P450 3A4 (Homo sapiens) (P08684 whole entry, looked up): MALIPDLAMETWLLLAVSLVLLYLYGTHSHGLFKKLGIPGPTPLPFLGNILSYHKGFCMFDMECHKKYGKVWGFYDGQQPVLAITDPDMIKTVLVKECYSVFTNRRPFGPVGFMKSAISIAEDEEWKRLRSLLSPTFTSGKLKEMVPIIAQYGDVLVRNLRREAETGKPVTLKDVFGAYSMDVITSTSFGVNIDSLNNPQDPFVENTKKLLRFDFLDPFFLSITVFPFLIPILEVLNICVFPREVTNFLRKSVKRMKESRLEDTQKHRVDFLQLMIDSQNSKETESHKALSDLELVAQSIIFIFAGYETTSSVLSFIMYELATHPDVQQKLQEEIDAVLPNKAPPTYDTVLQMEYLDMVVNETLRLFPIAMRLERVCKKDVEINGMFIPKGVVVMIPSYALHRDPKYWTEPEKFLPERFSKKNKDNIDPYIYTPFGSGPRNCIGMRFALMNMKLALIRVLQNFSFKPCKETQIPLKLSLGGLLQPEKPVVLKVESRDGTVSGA
Sequence of Cytochrome P450 2C19 (Homo sapiens) (P33261 whole entry, looked up): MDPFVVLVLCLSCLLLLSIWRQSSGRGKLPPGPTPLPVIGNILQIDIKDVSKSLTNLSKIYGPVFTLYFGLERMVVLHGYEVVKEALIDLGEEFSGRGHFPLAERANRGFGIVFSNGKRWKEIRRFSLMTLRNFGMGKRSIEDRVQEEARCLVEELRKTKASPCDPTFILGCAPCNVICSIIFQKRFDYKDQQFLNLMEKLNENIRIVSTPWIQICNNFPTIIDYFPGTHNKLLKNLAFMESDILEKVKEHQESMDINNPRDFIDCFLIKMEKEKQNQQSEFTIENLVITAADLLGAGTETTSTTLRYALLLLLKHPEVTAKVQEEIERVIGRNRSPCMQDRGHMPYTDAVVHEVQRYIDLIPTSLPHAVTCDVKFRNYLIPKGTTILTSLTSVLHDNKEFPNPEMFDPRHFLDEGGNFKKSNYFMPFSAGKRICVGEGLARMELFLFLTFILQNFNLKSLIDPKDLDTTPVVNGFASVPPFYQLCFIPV
Sequence of Cytochrome P450 2C9 (Homo sapiens) (P11712 whole entry, looked up): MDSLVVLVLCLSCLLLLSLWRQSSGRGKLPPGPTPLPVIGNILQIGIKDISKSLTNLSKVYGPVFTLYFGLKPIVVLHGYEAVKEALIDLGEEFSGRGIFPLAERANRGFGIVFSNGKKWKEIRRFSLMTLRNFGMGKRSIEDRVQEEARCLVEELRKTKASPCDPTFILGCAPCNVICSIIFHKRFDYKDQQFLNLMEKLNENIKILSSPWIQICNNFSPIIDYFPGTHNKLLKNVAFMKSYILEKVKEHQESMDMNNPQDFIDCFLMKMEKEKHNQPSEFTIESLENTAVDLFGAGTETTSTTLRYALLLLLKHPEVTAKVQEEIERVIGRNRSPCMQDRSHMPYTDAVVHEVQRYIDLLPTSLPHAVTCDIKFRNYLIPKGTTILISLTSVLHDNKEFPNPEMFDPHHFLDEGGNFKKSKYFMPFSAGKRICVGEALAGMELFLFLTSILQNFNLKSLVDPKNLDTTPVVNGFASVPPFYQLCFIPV

On to `COC(=O)NC(/C(C(=O)OC)=C(\C)NCc1ccccc1)c1cccc(F)c1` (stereo not given), for which the Potency entry in experiment [1] was “inactive”. Also, the activity change, negative = inhibition in experiment [2] is -19.8% [at 11.4 µM] (inactive).
In experiment [3], `CO[C@H]1C=CO[C@@]2(C)Oc3c(C)c(O)c4c(O)c(c(C=NN5CCN(C)CC5)c(O)c4c3C2=O)NC(=O)C(C)=CC=CC(C)[C@H](O)[C@@H](C)[C@@H](O)[C@@H](C)[C@@H](OC(C)=O)[C@H]1C` (stereo not given in full) registered a parasite growth, % of DMSO control of 4.07%. The same molecule had a parasite growth remaining, % of DMSO control (lower = more inhibition) in experiment [4] of 6.12%. In [5], this molecule had a parasite growth, % of control (lower = inhibition) of 8.95%. In [6], this molecule came in with a growth, % of control of 6.73%.
Take `COc1ccc(C#CC2C=CC(OC(C)=O)C(COC(C)=O)O2)cc1` (stereo not given): the Potency entry in [1], in experiment [8] and in experiment [9] was “inactive” each time. In addition, in experiment [2], the Potency was 2.51 µM (active). Further, the activity change, negative = inhibition in experiment [2] was -3.53% [at 11.4 µM] (inactive). The activity change, positive = activation in [7] is -88.8% [at 11.4 µM] (inactive).
As to `CC(=O)OC[C@@H]1O[C@@H](O/N=C2/C[C@@H](O)[C@@H](O)[C@@H]3[C@@H]4C(=O)N(C5CCCCC5)C(=O)[C@H]4CC[C@@H]23)[C@H](OC(C)=O)[C@H](OC(C)=O)[C@@H]1OC(C)=O`, in experiment [1], the Potency entry is “inactive”.
For `CCOC(=O)OCC1OC(CCc2ccccc2)CCC1Oc1ccc(OC)cc1` (stereo not given), the Potency entry in [1] and in experiment [8] was “inactive” in each case. Further, in experiment [2], the Potency is 3.98 µM (active). Moreover, in [7], the activity change, positive = activation was -68.7% [at 11.4 µM] (inactive).
On to `Cc1cc(C)cc(C#CC2C=CC(Oc3ccc(C4CCCC4)cc3)C(CO)O2)c1` (stereo not given), for which the Potency result in experiment [1], in [8] and in experiment [9] was “inactive” throughout. Further, in experiment [2], the Potency was 3.98 µM (active). In addition, the activity change, positive = activation in experiment [7] was -81.6% [at 11.4 µM] (inactive).
Take `COc1ccc(S(=O)(=O)N(CCO)c2ccccc2CN(C)CC=Cc2ccc(Cl)cc2)cc1`: in experiment [3], the parasite growth, % of DMSO control turned out to be 6.17%. The molecule further had a parasite growth remaining, % of DMSO control (lower = more inhibition) in [4] of 26.4%. For the same molecule, in experiment [5], the parasite growth, % of control (lower = inhibition) amounted to 18.1%. The growth, % of control in experiment [6] was 9.71%.
For the molecule `Cc1cc(C)cc(/C=C/C2OCC(O)C2Oc2ccc(C3CCCC3)cc2)c1` (stereo not given), the Potency entry in experiment [1], in experiment [8] and in experiment [9] was “inactive” throughout. In addition, the Potency in experiment [2] is 3.16 µM (active). Moreover, in experiment [7], the activity change, positive = activation was -62.6% [at 11.4 µM] (inactive) and -33.3% [at 11.4 µM] (inactive).
In the case of `COc1cccc([C@@H]2Oc3ccc(OC)cc3/C(=N/O[C@@H](C)CN3CCCCc4nc(C)c(C)cc43)[C@@H]2O)c1`, the Potency is 1.58 µM (active) in experiment [1] and 3.98 µM (active) in experiment [2]. Further, the activity change, positive = activation in [7] was -96.4% [at 11.4 µM] (inactive).
Regarding `CCCNC(=O)OC[C@@H]1O[C@H](CCO/N=C(\C)CCN2CCc3nc(-c4ccccc4)c(-c4ccccc4)cc3C2)C=C[C@@H]1Oc1ccc(OC)cc1`, the Potency was 2 µM (active) in experiment [1] and 3.16 µM (active) in [2]. Further, in [7], the activity change, positive = activation is -74.2% [at 11.4 µM] (inactive).
On to `C/C=C/OC(=O)NC(c1ccccc1)[C@@]1(C(=O)OC)CCCC1=O` (stereo not given in full), for which the Potency entry in experiment [1] and in experiment [8] was “inactive” each time. Besides, the figures for the Potency in [2] and in experiment [9] were 1 µM (active) and 1.26 µM (active), respectively. Also, in experiment [7], the activity change, positive = activation is -81.6% [at 11.4 µM] (inactive).
`C=CCCC/C=C(/C)C(OCc1ccc(OC)cc1)C(CC/C=C(\C)C(N)=O)OC` (stereo not given): the Potency result in experiment [1] is “inactive”. The Potency in experiment [2] is 3.98 µM (active). Further, the activity change, positive = activation in experiment [7] was -96.8% [at 11.4 µM] (inactive).

For the origin of these results see PubChem BioAssay (NCATS).
